Most compounds without a hit are left out; they make up all but 2.7% or so of the library.
PP5 inh = PP5 (human) phosphatase inhibition; P53041; inhibition, % at 6.7 µM; AID 1987; 320,000 compounds, 0.18% hits; purified PP5c, OMFP substrate fluorescence;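 active means inhibition above the campaign's mean inhibition across all tested compounds plus 3 SD, cut at about 9.5% in these data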
DNA FID counter = displaces DNA intercalator in HCV helicase counter-screen; DNA fluorescent intercalator displacement, fluorescence; inhibition, % at 7.9 µM; 290,000 compounds, 0.17% hits; in the data active means inhibition above about 37%;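 further: higher means more ethidium bromide displaced from hairpin DNA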
ANO1 activ = mouse TMEM16A channel activation, primary screen; Q8BHY3; HEK293 TMEM16A/YFP-H148Q/I152L, iodide quench fluorescence; hits give low values; B-score at 10 µM; 340,000 compounds, 0.3% hits;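 active means fluorescence-ratio B-score plate-corrected deviation score at least 3 library SD below zero, with starting fluorescence score within 5 deviations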;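 further: channel opened by trigger with iodide after compound preincubation; score built on the fluorescence ratio of max minus min over baseline; more negative score means more quench and so TMEM16A activation or potentiation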
ANO1 block = inhibitors of mouse TMEM16A calcium-activated chloride channel | Q8BHY3 | 310,000 compounds, 1.2% hits | HEK293 TMEM16A/YFP iodide influx fluorescence, ionomycin | normalized B-score (activity score, 25-100; higher = stronger inhibition) at 10 µM;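 active means ratio plate-corrected score three or more library SD toward inhibition, starting fluorescence score within five deviations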;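 further: score derived from kinetic fluorescence span divided by baseline fluorescence per well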
PP1 inh = PP1-alpha (human) inhibition in PP5 counter-screen; P62136; purified PP1alpha, OMFP fluorescence; inhibition, % at 6.7 µM; 320,000 compounds, 0.9% hits;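 active means inhibition above the mean inhibition of all tested compounds plus 3 SD, computed separately for each screening campaign, cut at about 15% in these data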
PREPL inhibitor = inhibitors of human prolyl oligopeptidase-like enzyme PREPL. inhibition, % at 5.96 µM. recombinant PREPL, fluorescence polarization activity-based probe. 320,000 compounds, 0.68% hits. Q4J6C6; in the data active means inhibition above about 43%
Target sequence (Q4J6C6 whole entry, looked up): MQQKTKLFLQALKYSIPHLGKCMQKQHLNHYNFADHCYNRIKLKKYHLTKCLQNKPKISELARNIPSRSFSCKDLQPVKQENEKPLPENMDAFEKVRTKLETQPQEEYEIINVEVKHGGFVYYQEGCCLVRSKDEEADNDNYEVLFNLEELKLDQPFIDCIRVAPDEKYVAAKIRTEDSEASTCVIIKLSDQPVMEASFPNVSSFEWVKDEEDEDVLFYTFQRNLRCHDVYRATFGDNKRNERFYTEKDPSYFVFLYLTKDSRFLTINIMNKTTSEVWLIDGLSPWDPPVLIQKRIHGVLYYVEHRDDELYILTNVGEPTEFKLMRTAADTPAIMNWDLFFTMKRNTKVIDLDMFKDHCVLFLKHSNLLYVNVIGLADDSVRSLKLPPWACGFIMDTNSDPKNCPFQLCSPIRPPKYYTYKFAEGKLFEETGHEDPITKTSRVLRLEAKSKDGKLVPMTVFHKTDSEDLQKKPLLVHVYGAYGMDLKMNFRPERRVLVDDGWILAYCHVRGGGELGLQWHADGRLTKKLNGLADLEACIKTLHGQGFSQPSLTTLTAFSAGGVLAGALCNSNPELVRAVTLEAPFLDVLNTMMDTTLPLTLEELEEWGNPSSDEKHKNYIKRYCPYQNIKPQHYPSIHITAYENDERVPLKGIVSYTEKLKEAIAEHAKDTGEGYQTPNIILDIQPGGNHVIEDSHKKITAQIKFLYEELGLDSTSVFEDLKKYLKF
TMEM16A reconf = reconfirmed blocker of mouse TMEM16A calcium-activated chloride channel. shares compounds with ANO1 block. HEK293 TMEM16A/YFP-H148Q, iodide quench fluorescence; ionomycin added to raise cell calcium. inhibition, % at 10 µM. 2,300 compounds, 39% hits. AID 652189;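 active means mean duplicate percent inhibition, scaled so buffer wells are 0 and the reference blocker 100, over three buffer SD above buffer mean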
HEK293 Ca mobil = calcium mobilization counter-screen hit for TMEM16A inhibitor series; calcium response (% of ionomycin), % at 10 µM; 2,300 compounds, 2% hits; TMEM16A/YFP HEK293, Fluo4 calcium mobilization; shares compounds with ANO1 block; AID 652231;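 active means duplicate-averaged calcium signal over 20% of the ionomycin maximum, relative to buffer baseline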;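 further: each well's signal is peak minus trough fluorescence divided by its pre-addition baseline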
YFP-HEK293 quench = acts in parental YFP-HEK293 cells lacking TMEM16A, counter-screen | shares compounds with ANO1 block | iodide YFP quench, ionomycin | YFP ratio F(max-min)/F0 at 10 µM | 2,300 tested, under 10 active;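 active means yellow fluorescent protein signal ratio exceeding the buffer control mean by over 5 SD of those controls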;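 further: ratio is mean of duplicate wells from kinetic YFP trace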
ClC-1 inh = rat ClC-1 inhibition, TMEM16A specificity screen. shares compounds with ANO1 block. CHO ClC-1-YFP, iodide influx fluorescence quench; iodide control reads 0, buffer control 100. ratio percent, % at 10 µM. 2,300 tested, under 10 active;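 active means duplicate-mean ratio percent above the mean of iodide-only control wells, which defines zero, plus 5 of their SD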;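 further: higher percent means stronger block of ClC-1 iodide influx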
Numbers stand for hits.

What do the screens show for `CC(C)(C)CN1CCN(Cc2c[nH]c3ccccc23)CC1CCO` (stereo not drawn)?
DNA FID counter: inactive; ANO1 activ: inactive; ANO1 block: inactive

How did Cc1ccccc1C(=O)NNC(=S)NC(=O)COc1ccccc1 do in these assays?
PP5 inh: inactive; DNA FID counter: inactive; ANO1 activ: inactive; ANO1 block: 25; PP1 inh: inactive; PREPL inhibitor: inactive; TMEM16A reconf: 34%; HEK293 Ca mobil: 80%; YFP-HEK293 quench: inactive; ClC-1 inh: inactive

Results for C#CCOCCOCCOCCNc1nc(N2CCN(C(=O)[C@H](CCC(=O)O)n3cc(CN)nn3)CC2)nc(N2CCN(C(=O)[C@H](CCCCN)n3cc([C@@H](N)CC(N)=O)nn3)CC2)n1 ?
PREPL inhibitor: inactive

What do the screens show for `CCOC(=O)CC1CCCCN1C(=O)c1cc(COc2cccc3cnccc23)on1` (stereo not drawn)?
PP5 inh: inactive; DNA FID counter: inactive; ANO1 activ: inactive; ANO1 block: 25; PP1 inh: inactive; PREPL inhibitor: inactive; TMEM16A reconf: 46%; HEK293 Ca mobil: inactive; YFP-HEK293 quench: inactive; ClC-1 inh: inactive

Results for Cc1ccc(S(=O)(=O)N2CCCCC2C(=O)N2CCN(Cc3ccccc3)CC2)cc1 (stereo not drawn) ?
PP5 inh: inactive; DNA FID counter: inactive; ANO1 activ: inactive; ANO1 block: inactive; PP1 inh: inactive; PREPL inhibitor: inactive

Results for Cc1ccnc(NC(=S)N2CCN(c3cccc(C(F)(F)F)c3)CC2)c1 ?
PP5 inh: inactive; DNA FID counter: inactive; ANO1 activ: inactive; ANO1 block: 25; PP1 inh: inactive; PREPL inhibitor: inactive; TMEM16A reconf: 18%; HEK293 Ca mobil: inactive; YFP-HEK293 quench: inactive; ClC-1 inh: inactive

How did COc1ccc(CC(=O)Nc2nc(-c3ccc(OC)c(OC)c3)cs2)cc1OC do in these assays?
PP5 inh: inactive; DNA FID counter: inactive; ANO1 activ: inactive; ANO1 block: 25; PP1 inh: inactive; PREPL inhibitor: inactive; TMEM16A reconf: 35.0%; HEK293 Ca mobil: inactive; YFP-HEK293 quench: inactive; ClC-1 inh: inactive

Results for CCCn1c(=O)c(C(=O)Nc2cccc(C)n2)c(O)c2ccccc21 ?
PP5 inh: inactive; DNA FID counter: inactive; ANO1 activ: inactive; ANO1 block: inactive; PP1 inh: inactive; PREPL inhibitor: inactive

How did O=C(Nc1ccc(S(=O)(=O)N2CCOCC2)cc1)c1ccc(CN2CCc3ccccc3C2)cc1 do in these assays?
PP5 inh: inactive; DNA FID counter: inactive; ANO1 block: 100; PP1 inh: inactive; PREPL inhibitor: inactive; TMEM16A reconf: 50.5%; HEK293 Ca mobil: inactive; YFP-HEK293 quench: inactive; ClC-1 inh: inactive

How did Cc1ccccc1OCC(=O)N/N=C/c1ccc(N2CCOCC2)o1 do in these assays?
DNA FID counter: inactive; ANO1 activ: inactive; ANO1 block: inactive

What do the screens show for `Clc1ccc(Cn2cnc3ccccc32)cc1`?
PP5 inh: inactive; DNA FID counter: inactive; ANO1 activ: inactive; ANO1 block: 100; PP1 inh: inactive; PREPL inhibitor: inactive; TMEM16A reconf: 23.0%; HEK293 Ca mobil: inactive; YFP-HEK293 quench: inactive; ClC-1 inh: inactive

What do the screens show for `N#Cc1c(-c2ccccc2)nc(SCc2cccc(Cl)c2)[nH]c1=O`?
PP5 inh: inactive; DNA FID counter: inactive; ANO1 activ: inactive; ANO1 block: 100; PP1 inh: 17.2; PREPL inhibitor: inactive; TMEM16A reconf: 83.0%; HEK293 Ca mobil: inactive; YFP-HEK293 quench: inactive; ClC-1 inh: inactive

Results for O=C(Cn1cnc2ccccc2c1=O)Nc1nc2ccccc2s1 ?
PP5 inh: inactive; DNA FID counter: inactive; ANO1 activ: inactive; ANO1 block: inactive; PP1 inh: inactive; PREPL inhibitor: inactive

Results for O=C(Nc1ncc([N+](=O)[O-])s1)c1cccs1 ?
PP5 inh: inactive; DNA FID counter: inactive; ANO1 activ: inactive; ANO1 block: 25; PP1 inh: inactive; PREPL inhibitor: inactive; TMEM16A reconf: 24.5%; HEK293 Ca mobil: inactive; YFP-HEK293 quench: inactive; ClC-1 inh: inactive

What do the screens show for `Nc1nn(S(=O)(=O)c2cccc3nsnc23)cc1-c1ccc(Br)cc1`?
PP5 inh: inactive; DNA FID counter: inactive; ANO1 activ: inactive; ANO1 block: 25; PP1 inh: inactive; PREPL inhibitor: inactive; TMEM16A reconf: inactive; HEK293 Ca mobil: inactive; YFP-HEK293 quench: inactive; ClC-1 inh: inactive

What do the screens show for `CCOC(=O)C1(CCCc2ccccc2)CCN(C(=O)CSC)CC1`?
PP5 inh: inactive; DNA FID counter: inactive; ANO1 activ: inactive; ANO1 block: inactive; PP1 inh: inactive; PREPL inhibitor: inactive

How did CCCOC(=O)c1ccc(NC(=O)CSC2=Nc3ccccc3C3CC=NN23)cc1 (stereo not drawn) do in these assays?
PP5 inh: inactive; DNA FID counter: inactive; ANO1 activ: inactive; ANO1 block: 100; PP1 inh: inactive; PREPL inhibitor: inactive; TMEM16A reconf: inactive; HEK293 Ca mobil: inactive; YFP-HEK293 quench: inactive; ClC-1 inh: inactive

How did Cn1nc(C(C)(C)C)c([N+](=O)[O-])c1C(=O)N1CCCCCC1 do in these assays?
PP5 inh: inactive; DNA FID counter: inactive; ANO1 activ: inactive; ANO1 block: inactive; PP1 inh: inactive; PREPL inhibitor: inactive

Results for CC1(C)CC(=O)C2=C(C1)OC(N)=C(C#N)C2c1ccccc1 (stereo not drawn) ?
PP5 inh: inactive; DNA FID counter: inactive; ANO1 activ: inactive; ANO1 block: inactive; PP1 inh: inactive; PREPL inhibitor: inactive

What do the screens show for `O=C(CSc1nc2ccsc2c(=O)n1CC1CCC(C(=O)O)CC1)c1ccc(F)cc1` (stereo not drawn)?
PP5 inh: inactive; DNA FID counter: inactive; ANO1 activ: inactive; ANO1 block: inactive; PP1 inh: inactive; PREPL inhibitor: inactive

How did COC(=O)Nc1ccc(S(=O)(=O)N2CCC(Cc3ccccc3)CC2)cc1 do in these assays?
PP5 inh: inactive; DNA FID counter: inactive; ANO1 activ: inactive; ANO1 block: 100; PP1 inh: inactive; PREPL inhibitor: inactive; TMEM16A reconf: inactive; HEK293 Ca mobil: inactive; YFP-HEK293 quench: inactive; ClC-1 inh: inactive

From PubChem
